Records with an inconclusive call do not appear. Entries that show only a call come without a potency. Active and inactive are the calls of the source. Unless noted, calls follow the shape of the dose curve; as a rule, active = well fitted curve in the direction sought with a large enough effect; inconclusive = small, poorly fitted or top-dose-only effect, or another doubt; inactive = no such curve, though single readings can be large; an effect the other way counts as inactive or inconclusive.
Assay: qHTS assay for small molecule agonists of the antioxidant response element (ARE) signaling pathway measured by Nrf2-dependant transcriptional activity - cell viability counter screen (AID 720653; active = well fitted curve in the direction sought with a large enough effect in the repeat runs; an effect the other way counts as inactive or inconclusive)
Settings: ARE-bla HepG2 viability, CellTiter-Glo ATP luminescence, 16 h; hits give low values
Method in brief: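 ARE-bla HepG2 cells treated with compounds for 16 h at 37C; this counter screen measures viability as intracellular ATP by CellTiter-Glo luminescence after 30 min at room temperature.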
For `Nc1ccccc1N`, the max response was 1.96% (inactive). With `Cc1ccc(N)cc1O` the max response was -11.4% (inactive). With `CC(=O)O[C@@H]1CC(C)=C2[C@H]1[C@H](C)CC[C@H]2/C=C(\C)C(=O)O` the max response was -16.1% (inactive). With `CC(=O)O[C@H]1C(=O)[C@@]2(C)[C@H]([C@H](OC(=O)c3ccccc3)[C@]3(O)C[C@H](OC(=O)[C@H](O)[C@@H](NC(=O)c4ccccc4)c4ccccc4)C(C)=C1C3(C)C)[C@]1(OC(C)=O)CO[C@@H]1C[C@@H]2O` the max response was -7.37% (inactive).

Assay: qHTS assay for cell viability of HEK293 cells (AID 743288); also: nearly all actives have a fitted effect of over 50% in size
Settings: ATP luminescence (CellTiter-Glo), 18 h, hits give low values
Method in brief: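 Quantitative high-throughput screen: compounds were pinned onto parental HEK293 cells (2,000 per well) after a minimum 5 h settling at 37 C, incubated 18 h at 37 C, and intracellular ATP measured by luciferase luminescence.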
For `Cc1ccc(N)cc1O`, the max response was 3.99% (inactive). With `CC(=O)O[C@@H]1CC(C)=C2[C@H]1[C@H](C)CC[C@H]2/C=C(\C)C(=O)O` the max response was -5.49% (inactive). In the case of `CC(=O)O[C@H]1C(=O)[C@@]2(C)[C@H]([C@H](OC(=O)c3ccccc3)[C@]3(O)C[C@H](OC(=O)[C@H](O)[C@@H](NC(=O)c4ccccc4)c4ccccc4)C(C)=C1C3(C)C)[C@]1(OC(C)=O)CO[C@@H]1C[C@@H]2O`, the max response was -10.4% (inactive).

Assay: qHTS assay for cell viability of the p53RE-bla HCT-116 cell line (AID 743292); also: nearly all actives have a fitted effect of over 55% in size
Settings: p53RE-bla HCT-116 viability, ATP luminescence, 16 h; series mostly up to 95 µM
Method in brief: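 HCT-116 p53RE-bla cells seeded 4,000/well; 5 h at 37 C; compound (DMSO) added; 16 h at 37 C; CellTiter-Glo added, 30 min RT; luminescence read.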
With `Nc1ccccc1N` the outcome was “inactive”. With `Cc1ccc(N)cc1O` the outcome was “inactive”. In the case of `CC(=O)O[C@@H]1CC(C)=C2[C@H]1[C@H](C)CC[C@H]2/C=C(\C)C(=O)O`, the outcome was “inactive”. For `CC(=O)O[C@H]1C(=O)[C@@]2(C)[C@H]([C@H](OC(=O)c3ccccc3)[C@]3(O)C[C@H](OC(=O)[C@H](O)[C@@H](NC(=O)c4ccccc4)c4ccccc4)C(C)=C1C3(C)C)[C@]1(OC(C)=O)CO[C@@H]1C[C@@H]2O`, the outcome was “inactive”.

Assay: P-glycoprotein substrates identified in KB-8-5-11 adenocarcinoma cell line, qHTS therapeutic library screen (AID 1346987); also: nearly all actives have a fitted effect of over 65% in size; also: potency is read from the fitted curve at half-maximal effect
Settings: KB-8-5-11 (P-gp overexpressing) viability, CellTiter-Glo, 72 h; series mostly up to 44.5 µM
Method in brief: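 Luminescence from CellTiter-Glo, read 5 min after addition, quantified survival of KB-8-5-11 (P-gp-overexpressing) cells exposed to compounds for 72 h. AC50 was derived from concentration-response curves.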
In the case of `Cc1c(F)cc(C(=O)NC2CC2)cc1-c1c(F)cn2c(C(C)(C)C)nnc2c1F`, the Potency was “inactive”. With `C=C[C@H]1[C@H](O[C@@H]2O[C@H](CO)[C@@H](O)[C@H](O)[C@H]2O)OC=C(C(=O)OC)[C@H]1C[C@@H]1c2cc(O)c(O)cc2CCN1C(C)=O` the Potency was “inactive”. In the case of `C=C(C)C1Cc2cc(C(=O)OC3OC(CO)C(O)C(O)C3O)ccc2O1` (stereo not drawn), the Potency was “inactive”. For `CC(O)c1cc(C(=O)N[C@@H](C)Cn2ccc(-c3ccc(C#N)c(Cl)c3)n2)n[nH]1` (stereo partly drawn), the Potency was “inactive”. With `CC1OC(OC2CCC3(C)C(CCC4(C)C3CC=C3C5CC(C)(C)CCC5(C(=O)OC5OC(CO)C(O)C(O)C5O)CCC34C(=O)O)C2(C)C)C(O)C(O)C1O` (stereo not drawn) the Potency was “inactive”. In the case of `COc1cc2ncnc(Nc3ccc(O)cc3)c2cc1OC`, the Potency was “inactive”. In the case of `C/C=C1\[C@H](OC2OC(COC3OC(CO)C(O)C(O)C3O)C(O)C(O)C2O)OC=C(C(=O)OC)[C@H]1CC(=O)OCCc1ccc(O)cc1` (stereo partly drawn), the Potency was “inactive”. For `O=C1Nc2ccccc2C(O)(c2ccccc2)C1O` (stereo not drawn), the Potency was “inactive”. With `Cc1ccc(C(=O)N(CCCN)C(c2oc3cc(Cl)ccc3c(=O)c2Cc2ccccc2)C(C)C)cc1` (stereo not drawn) the Potency was 517 nM (active). With `COC(=O)C1=COC(O[C@@H]2O[C@H](CO)[C@@H](O)[C@H](O)[C@H]2O)[C@H]2[C@@H]1[C@H](OC(=O)CCc1ccc(O)cc1)C[C@]2(C)O` (stereo partly drawn) the Potency was “inactive”. For `CC(C)(C#N)c1ccc(N2C(=O)OCc3cnc4ccc(-c5cnc6ccccc6c5)cc4c32)cc1`, the Potency was 3660 nM (active). With `CC(=O)O[C@@](C)(C(=O)/C=C/C(C)(C)O)[C@H]1[C@H](O)C[C@@]2(C)[C@@H]3CC=C4[C@@H](C=C(O)C(=O)C4(C)C)[C@]3(C)C(=O)C[C@]12C` the Potency was 796 nM (active). In the case of `O=C(O[C@H]1[C@@H]2C[C@@H]3OC[C@](O)([C@@H]1Cl)[C@H]2C(O[C@@H]1O[C@H](CO)[C@@H](O)[C@H](O)[C@H]1O)O3)c1ccc(O)c(O)c1` (stereo partly drawn), the Potency was “inactive”. For `OCC(CO[C@@H]1O[C@H](CO)[C@@H](O)[C@H](O)[C@H]1O)c1ccc2c(c1)OCO2` (stereo partly drawn), the Potency was “inactive”. For `CC(C)CC1NC(=O)C2CC3(O)c4ccccc4NC3N2C1=O` (stereo not drawn), the Potency was “inactive”. For `O=C1NC(=O)C(c2cn3c4c(cccc24)CCC3)C1c1c[nH]c2ccccc12` (stereo not drawn), the Potency was 1300 nM (active). For `Nc1ccccc1N`, the Potency was “inactive”. With `Cc1ccc(N)cc1O` the Potency was “inactive”. For `C[C@@H]1CN(Cc2ncccn2)C[C@H]1c1nc2c(cnn2C2CCOCC2)c(=O)[nH]1`, the Potency was “inactive”. For `CC(=O)O[C@@H]1CC(C)=C2[C@H]1[C@H](C)CC[C@H]2/C=C(\C)C(=O)O`, the Potency was “inactive”. In the case of `CC1OC(OC2C(OC3C(O[C@H]4CC[C@@]5(C)C(CC[C@]6(C)C5C(=O)C=C5C7CC(C)(C)CC(O)[C@]7(C)CC[C@]56C)C4(C)C)OC(C(=O)O)C(O)C3O)OCC(O)C2O)C(O)C(O)C1O` (stereo partly drawn), the activity change, negative = cytotoxicity was 7.36% [at 9.29 µM] (inactive). For `O=C(c1ccc(/C=C/c2n[nH]c3ccccc23)cc1)N1CCNCC1`, the Potency was 6510 nM (active).
